Luc counter: counter-screen: inhibitors of Kinase-Glo firefly luciferase; Q27757; Kinase-Glo luciferase, ATP luminescence, 8 min; Potency, µM (doses to about 38.3 µM), inactives show top-dose activity change, negative = inhibition, actives largely listed as inhibitors; 0.28% of 200,000 active; further: on the % scale 0 is the no-effect control and ±100 the full control effect; nearly all actives have a fitted effect of over 60% in size
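Recombinant Kinase-Glo luciferase, 10 uM ATP (linear range), luciferin; imidazole pH 7.2 / KCl / MgCl2 / Tween / BSA buffer; 8 min RT; luminescence.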
FLuc modulator: counter-screen for miR-21 project: firefly luciferase inhibitors or activators; 6.9% of 360,000 active; AID 588342; P08659; purified FLuc, Km substrates, luminescence inhibition; Potency, µM (top dose mostly 57.5 µM), inactives show at the highest dose activity change, negative = inhibition, most hits filed as inhibitors;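 further: plate controls were vehicle for no effect and reference inhibitor for full effect; nearly all actives have a fitted effect of over 55% in size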
Target sequence (P08659 whole entry, looked up): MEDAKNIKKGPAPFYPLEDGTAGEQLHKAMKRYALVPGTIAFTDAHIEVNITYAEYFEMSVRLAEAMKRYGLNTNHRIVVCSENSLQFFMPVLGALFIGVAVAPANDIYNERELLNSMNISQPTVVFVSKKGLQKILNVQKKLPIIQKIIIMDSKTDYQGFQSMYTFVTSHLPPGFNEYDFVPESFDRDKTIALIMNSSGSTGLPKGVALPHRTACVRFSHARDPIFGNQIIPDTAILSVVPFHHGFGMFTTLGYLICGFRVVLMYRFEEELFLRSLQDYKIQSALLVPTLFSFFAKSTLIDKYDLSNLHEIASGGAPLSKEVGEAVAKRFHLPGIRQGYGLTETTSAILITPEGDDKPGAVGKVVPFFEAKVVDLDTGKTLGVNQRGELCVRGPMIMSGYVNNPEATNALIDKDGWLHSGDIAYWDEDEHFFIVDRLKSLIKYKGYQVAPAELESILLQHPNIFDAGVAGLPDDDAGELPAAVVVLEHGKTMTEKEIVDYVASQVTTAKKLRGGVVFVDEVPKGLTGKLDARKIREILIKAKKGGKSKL
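Purified P. pyralis luciferase, 10 nM final, with Km-level 10 uM D-luciferin and 10 uM ATP in 50 mM Tris acetate pH 7.5, 10 mM Mg acetate, 0.01% Tween-20, 0.05% BSA; 6-point qHTS titration about 60 µM downward; luminescence read.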
Rab9 prom act: activates the Rab9 promoter; Huh7 Rab9 promoter-luciferase reporter, luminescence, 24 h; Potency, µM (series often up to 9.22 µM), for inactives: at the top dose activation, negative = inhibition, hits mostly activators; 2.8% of 320,000 active; AID 485297; further: % of control where 0% means no effect; nearly all actives have a fitted effect of over 60% in size
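Huh7 reporter line, Rab9 promoter upstream of luciferase. Compound exposure 24 h at 37 °C in reduced-serum medium with 10% FBS. Read-out: luminescence.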
ELG1 genotox: induces genotoxicity in HEK293T cells with luciferase-tagged ELG1; Potency, µM (highest dose often 46 µM), for the others: top-dose activity change, positive = activation, usual class: activators; HEK293T ELG1-luciferase reporter, luminescence, 16 h; 1.3% of 330,000 active; AID 504466; further: % of control where 0% means no effect; nearly all actives have a fitted effect of over 60% in size
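Reporter readout depends on ELG1 protein level, which increases with genetic stress. After 16 hr compound exposure at 37 °C, luciferase activity was quantified using ONE-Glo.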
NPC1 promoter act: activates the NPC1 promoter | Potency, µM (series often up to 9.22 µM), for the others: top-dose activation, most hits filed as activators | 2.4% of 320,000 active | Huh7 NPC1 promoter luciferase reporter, 24 h; further: % of control where 0% means no effect; nearly all actives have a fitted effect of over 60% in size
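NPC1 promoter–luciferase Huh7 cells; 24 h compound; luminescence.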
SMN2 splice up: enhancers of SMN2 splice variant expression; HEK293 SMN2-luciferase splicing reporter, luminescence, 30-36 h; 2.8% of 210,000 active; Potency, µM (highest dose often 46.1 µM), for the others: at the top dose activity change, positive = activation, hits mostly activators; further: % of control where 0% means no effect; nearly all actives have a fitted effect of over 55% in size
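HEK293 cells carry an SMN2 minigene-luciferase reporter in which exon 7 inclusion puts luciferase in frame. Cells were seeded at 2000 cells/well, attached for 10-12 hours, then exposed to compounds for 30-36 hours at 37C before ONE-Glo luminescence.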
Numbers without * were called inactive; ? = inconclusive; nt = not tested or not shown; [ ] = another dose, or the depositor's remark. The list is not random: actives were taken first. Their share in the collection is about 7.3%. The call rests on the fitted dose curve; in most records, active means well fitted curve in the direction sought with a large enough effect; inconclusive means small, poorly fitted or top-dose-only effect, or another doubt; inactive means no such curve, though single readings can be large; an effect the other way counts as inactive or inconclusive. Potency means the concentration at half of the fitted maximal effect.

SMILES	Luc counter	FLuc modulator	Rab9 prom act	ELG1 genotox	NPC1 promoter act	SMN2 splice up
Cc1ccc(C(=O)/C=C/c2c[nH]c3ccccc23)cc1	-5%	5.4µM*	3.5µM*	?	4µM*	?
CCOC(=O)c1ccc(N)cc1	-4%	3%	1%	?	1%	13%
COc1ccc(/C=N/NC(=O)c2[nH]ncc2Br)c(OC)c1	-17%	2.4µM*	-8%	26µM*	1%	25%
O=C(NC1CC(=O)c2sccc21)c1ccc(Cl)cc1Cl (stereo not drawn)	1%	17µM*	2.8µM*	?	?	5µM*
O=S(=O)(c1ccccc1)c1nnn2c1nc(Nc1ccccc1)c1cc(Cl)ccc12	nt	-3%	nt	nt	nt	-2%
O=C(O)c1ccc(N2C(=O)CC(N3C(=O)/C(=C/c4ccc(Cl)cc4)SC3=S)C2=O)cc1 (stereo not drawn)	nt	17µM*	1%	-2%	-1%	nt
COc1cccc(CNC(=O)Cn2cc3c(n2)-c2c(oc(C(=O)N4CCCC4)c2C)CC3)c1OC	nt	-3%	nt	nt	nt	nt
COc1ccc(CNc2oc(/C=C/c3cc(OC)c(OC)c(OC)c3)nc2C#N)cc1	nt	3%	nt	nt	nt	?
Cc1ccnc(NC(=O)CNC(=O)Cc2cccc3ccccc23)c1	nt	24µM*	-1%	15µM*	6%	nt
O=C(O)CSc1ccc2ccccc2n1	-1%	1%	-4%	-2%	2%	-9%
COC(=O)C(NC(=O)CCc1c(C)nc2c(-c3ccccc3)c(C)nn2c1C)C(C)C (stereo not drawn)	nt	-9%	nt	nt	nt	-13%
CCC1CCCCN1CCCNC(=O)c1ccc2c(c1)N(Cc1ccccc1F)C(=O)c1ccccc1S2(=O)=O (stereo not drawn)	nt	3%	nt	nt	nt	-76%
Cc1cc(C)c(S(=O)(=O)NCC(c2ccco2)N2CCN(c3ccccc3)CC2)c(C)c1 (stereo not drawn)	nt	-2%	nt	nt	nt	nt
CCc1nc(SCc2cc(=O)c3cc(F)ccc3[nH]2)n[nH]1	nt	-5%	nt	nt	nt	nt
Cc1c(NC(=O)c2ccccc2NC(=O)c2ccccc2)cccc1C(=O)O	nt	17µM*	4%	2%	0%	nt
CC(C)C(=O)Nc1cccc(-c2nc3ccccc3o2)c1	1%	-13%	3%	?	-1%	15%
COc1ccc(-c2cc(C(=O)N3CCOCC3)no2)cc1	nt	1.5µM*	0.45µM*	0.41µM*	0.35µM*	nt
Nc1ccc(Cc2nc3cc4ccccc4cc3[nH]2)cc1	-4%	19µM*	?	14%	?	13µM*
COc1ccc(NC(=O)CCS(=O)(=O)c2nc(-c3cccs3)cc(C(F)(F)F)n2)cc1OC	nt	6%	nt	nt	nt	?
COc1cc(SC)ccc1C(=O)Nc1nccs1	-6%	0.6µM*	0.56µM*	?	0.89µM*	nt
COc1cc(/C=C/c2nc(C#N)c(N3CCCCCC3)o2)cc(OC)c1OC	nt	?	nt	nt	nt	23%
CCc1c(C)sc2c1CCN(C(=O)Nc1cc(C)ccc1C)C2c1ccc(OC)cc1 (stereo not drawn)	nt	-2%	nt	nt	nt	nt
COc1ccc(-c2cnnc(N/N=C/c3ccc(O)c(OC)c3)n2)cc1	-14%	1.2µM*	-4%	7%	-19%	13µM*
CCN(CC)C(=O)c1cc(-c2ccc3c(c2)OCO3)on1	nt	9.5µM*	3.5µM*	?	4µM*	nt
CCOC(=O)C1=C(COC(=O)/C=C/c2ccccc2Cl)NC(=O)NC1C (stereo not drawn)	nt	27µM*	27%	?	3%	nt
SMILES	Luc counter	FLuc modulator	Rab9 prom act	ELG1 genotox	NPC1 promoter act	SMN2 splice up
C/C(=N/NC(=O)c1cccs1)c1cccc(N)c1	-5%	19µM*	?	?	?	nt
C(=Nc1ccc2c(c1)Cc1ccccc1-2)c1ccccn1	0%[7.66 µM]	nt	nt	nt	nt	8%[9.22 µM]
CCOCc1nnc(NC(=O)c2ccc(NC(C)=O)cc2)s1	1%	-15%	0%	1%	0%	-1%
Cc1ccc2nc(-c3ccc(SCC(=O)O)nc3)[nH]c2c1	-12%	5.4µM*	6%	2%	-3%	18%
Nc1ccc(-c2ccc3ccccc3n2)cc1	-13%	nt	1.3µM*	nt	1.5µM*	3.2µM*
COc1ccccc1NC(=O)N1CCC(c2nc3cc(C)c(C)cc3[nH]2)CC1	-5%	?	-26%	?	-8%	12%
O=C(Nc1cc(F)ccc1F)N1CCC(CN2CCOCC2)CC1	nt	1%	nt	nt	nt	nt
C(=N\Nc1nc2ccccc2[nH]1)/c1ccc2c(c1)OCCO2	nt	0.76µM*	1.4µM*	?	?	nt
Cc1cc(C(=O)Nc2nnc(-c3ccccc3)s2)no1	0%	27µM*	?	20%	26%	-3%
C[C@@H]1C[C@H](O)c2cc(Cl)ccc2N1	-2%	-2%	1%	1%	-2%	10%
Cc1nc2ccccn2c(=O)c1NC(=O)c1ccc(C(F)(F)F)cc1	nt	1%	nt	nt	nt	nt
COC(=O)c1ccccc1NC(=O)c1oc2ccc3c(c2c1C)C(=O)CC(C)(C)O3	nt	5.4µM*	nt	nt	nt	nt
C/C(=N\OC(=O)c1cccc(C)c1)c1sc(-c2ccccc2)nc1C	-4%	-7%	2.8µM*	5.8µM*	4µM*	?
O=C(NNc1nc2c(F)cccc2s1)c1ccc(F)cc1	0%	-11%	10%	-7%	5%	9%
COc1cccc(/C=C2\SC(=O)N(CCC(=O)NCCCn3ccnc3)C2=O)c1	nt	?	-3%	-1%[9.26 µM]	-6%	nt
N#C/C(=C/c1ccc(N2CCOCC2)o1)C(=O)NC1CCCCC1	-2%	12µM*	24%	3%	3%	nt
COc1ccc(-c2csc(N3C(=O)CNC3=S)n2)cc1	2%	0.85µM*	0.5µM*	3.3µM*	0.56µM*	1.3µM*
COc1cc(OC)cc(C(=O)Nc2ccc(-c3nc4ccccc4s3)cc2C)c1	nt	-6%	nt	nt	nt	10%

Bioassay records as filed in PubChem BioAssay.
